# Experimental data taken from PubChem BioAssay.
# Values without a mark were called inactive. For some assays here: Results with a measured potency or affinity are listed apart. The source made the active and inactive calls. Unless noted, the rule behind the calls is not given here.
# Tests used:
# [1] = antimalarial activity against Dd2 strain (AID 2302;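 active = growth inhibition above 50% at the single 2 µM test dose, taken to imply half-maximal potency below 2 µM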;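 note: 0% = DMSO untreated growth and 100% = chloroquine plus artemisinin killed control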); conditions: P. falciparum Dd2 in RBCs, LDH growth readout, 72 h; at 2 µM; active compounds read high
# [2] = human hepatoma cell viability loss – ATP luminescence, cytotoxicity control for P. falciparum antimalarial project, primary screen (AID 2303;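 active = inhibition above 50%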;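 note: 0% = DMSO wells and 100% = digitonin-killed cells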); conditions: HepG2 viability, 24-48 h, at 10 µM, active compounds read high
# [3] = target: L-lactate dehydrogenase (Plasmodium falciparum (isolate CDC / Honduras)) (UniProt Q27743); assay: PfLDH activity inhibition – cell lysate, 3D7 strain, counter-screen for P. falciparum growth inhibition project (AID 2304);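 note: 0% = vehicle and 100% = reference inhibitor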; conditions: P. falciparum 3D7 crude extract, LDH APAD/NBT absorbance; at 2 µM; active compounds read high
# [4] = inhibition of 3D7 malaria parasite growth – strain 3D7 (AID 2306);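 note: 0% = DMSO wells and 100% = chloroquine plus artemisinin control wells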; conditions: P. falciparum 3D7 erythrocytic growth, LDH absorbance, 72 h; at 2 µM; active compounds read high
# [5] = target: Calcium-dependent protein kinase 1 (Plasmodium falciparum (isolate 3D7)) (UniProt P62344); assay: PfCDPK1 kinase inhibitors, biochemical, TCAMS library (AID 1159585; cut-off not given, nearly all actives have IC50 up to about 0.98 µM;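 note: inhibitors leave more ATP so luminescence rises with inhibition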); conditions: recombinant PfCDPK1, Kinase-Glo ATP depletion luminescence
# [6] = target: Plasmodium falciparum protein kinase 6 (PK6, PF3D7_1337100) (UniProt Q8IDW1); assay: PfPK6 kinase inhibitors, biochemical, TCAMS library (AID 1159586); conditions: recombinant PfPK6, Kinase-Glo ATP depletion luminescence
# [7] = target: Protein kinase 7 (PK7), Plasmodium falciparum 3D7 (PF3D7_0213400) (UniProt Q7YTF7); assay: inhibition of Plasmodium PK7 catalytic activity – biochemical, TCAMS antimalarial set, Kinase-Glo luminescence (AID 1159587); conditions: recombinant PfPK7, Kinase-Glo ATP depletion luminescence
# [8] = target: Calcium-dependent protein kinase 4 (Plasmodium falciparum (isolate 3D7)) (UniProt Q8IBS5); assay: PfCDPK4 kinase inhibitors, biochemical, TCAMS library (AID 1159588; cut-off not given, nearly all actives have IC50 up to about 0.91 µM); conditions: recombinant PfCDPK4, Kinase-Glo ATP depletion luminescence
# Chain of Calcium-dependent protein kinase 4 (Plasmodium falciparum (isolate 3D7)) (Q8IBS5 whole entry, looked up): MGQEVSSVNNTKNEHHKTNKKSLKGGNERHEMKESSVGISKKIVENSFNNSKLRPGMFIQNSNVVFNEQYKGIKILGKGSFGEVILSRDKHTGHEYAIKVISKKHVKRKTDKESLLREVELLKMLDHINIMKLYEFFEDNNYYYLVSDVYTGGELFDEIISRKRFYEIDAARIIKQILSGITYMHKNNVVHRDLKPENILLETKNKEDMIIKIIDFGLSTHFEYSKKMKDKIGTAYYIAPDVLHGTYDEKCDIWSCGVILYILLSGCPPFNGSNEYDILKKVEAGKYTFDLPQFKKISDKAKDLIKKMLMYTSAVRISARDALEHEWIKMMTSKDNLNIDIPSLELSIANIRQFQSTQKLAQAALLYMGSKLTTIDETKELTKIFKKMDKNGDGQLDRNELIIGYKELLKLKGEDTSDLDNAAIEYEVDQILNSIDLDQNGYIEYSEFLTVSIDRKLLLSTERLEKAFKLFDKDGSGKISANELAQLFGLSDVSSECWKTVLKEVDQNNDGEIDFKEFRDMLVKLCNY
# Chain of Plasmodium falciparum protein kinase 6 (PK6, PF3D7_1337100) (Q8IDW1 1-305): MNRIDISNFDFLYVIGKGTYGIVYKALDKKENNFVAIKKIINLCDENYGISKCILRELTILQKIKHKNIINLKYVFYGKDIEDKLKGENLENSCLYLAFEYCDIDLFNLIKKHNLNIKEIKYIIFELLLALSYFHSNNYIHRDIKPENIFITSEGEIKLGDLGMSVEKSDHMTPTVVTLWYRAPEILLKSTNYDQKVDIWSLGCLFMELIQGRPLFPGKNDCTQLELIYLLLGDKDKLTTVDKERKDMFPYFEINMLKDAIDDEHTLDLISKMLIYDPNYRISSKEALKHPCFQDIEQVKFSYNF
# Chain of Protein kinase 7 (PK7), Plasmodium falciparum 3D7 (PF3D7_0213400) (Q7YTF7 1-343): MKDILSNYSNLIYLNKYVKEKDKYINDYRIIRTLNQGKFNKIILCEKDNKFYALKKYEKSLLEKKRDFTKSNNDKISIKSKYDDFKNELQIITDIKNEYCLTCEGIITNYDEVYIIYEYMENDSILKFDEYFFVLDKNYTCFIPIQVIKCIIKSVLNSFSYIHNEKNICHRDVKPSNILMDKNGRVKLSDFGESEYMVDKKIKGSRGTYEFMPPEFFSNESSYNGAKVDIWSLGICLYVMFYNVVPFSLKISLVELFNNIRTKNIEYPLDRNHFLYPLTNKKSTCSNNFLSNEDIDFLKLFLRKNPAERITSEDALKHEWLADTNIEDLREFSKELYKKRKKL
# Chain of L-lactate dehydrogenase (Plasmodium falciparum (isolate CDC / Honduras)) (Q27743 whole entry, looked up): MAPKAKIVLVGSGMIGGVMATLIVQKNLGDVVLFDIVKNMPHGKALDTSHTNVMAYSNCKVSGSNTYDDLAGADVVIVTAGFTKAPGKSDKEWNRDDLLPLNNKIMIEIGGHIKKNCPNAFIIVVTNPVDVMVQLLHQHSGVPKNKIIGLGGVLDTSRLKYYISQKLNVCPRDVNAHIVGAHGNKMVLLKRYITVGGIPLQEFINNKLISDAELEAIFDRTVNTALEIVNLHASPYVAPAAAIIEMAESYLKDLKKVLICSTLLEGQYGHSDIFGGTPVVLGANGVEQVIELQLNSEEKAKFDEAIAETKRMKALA
# Chain of Calcium-dependent protein kinase 1 (Plasmodium falciparum (isolate 3D7)) (P62344 whole entry, looked up): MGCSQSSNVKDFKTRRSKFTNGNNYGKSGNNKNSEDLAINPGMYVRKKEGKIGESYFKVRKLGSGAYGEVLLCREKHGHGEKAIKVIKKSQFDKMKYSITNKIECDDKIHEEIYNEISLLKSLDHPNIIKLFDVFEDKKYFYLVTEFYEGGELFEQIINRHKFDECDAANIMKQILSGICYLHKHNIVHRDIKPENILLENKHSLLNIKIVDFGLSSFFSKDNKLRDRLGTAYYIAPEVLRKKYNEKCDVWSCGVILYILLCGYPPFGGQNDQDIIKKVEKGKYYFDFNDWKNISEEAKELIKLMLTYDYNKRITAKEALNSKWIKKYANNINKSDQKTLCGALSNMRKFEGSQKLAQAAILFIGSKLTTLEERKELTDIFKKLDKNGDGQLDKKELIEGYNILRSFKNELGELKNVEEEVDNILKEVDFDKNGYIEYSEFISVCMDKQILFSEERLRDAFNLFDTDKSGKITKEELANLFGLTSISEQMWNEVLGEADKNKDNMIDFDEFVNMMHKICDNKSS
Compound,growth inhibition [1],inhibition [2],inhibition [3] [%],growth inhibition [4],outcome [5],outcome [6],outcome [7],outcome [8]
N#Cc1c(N2CCN(c3ccc(F)cc3)CC2)nc(N)c2c(N)nc3c(c12)CC(=O)N3C1CC1,82% (active),2%,-8,95% (active),inactive,inactive,inactive,inactive
Nc1nc(N)c2c(ccc3c2ccn3Cc2ccccc2)n1,94% (active),64% (active),-8,96% (active),inactive,inactive,inactive,inactive
COc1ccccc1CCNc1nc(C)cc(N[C@@H](CC(C)C)C(=O)NCc2cccc(F)c2)n1,79% (active),20%,-3,94% (active),inactive,inactive,inactive,inactive
CC(C)(C)NS(=O)(=O)c1cc(C(=O)N2CCC(CCN3CCC(O)(c4cccc(C(F)(F)F)c4)CC3)(c3cccc(F)c3)CC2)c(Cl)cc1F,55% (active),15%,-6,88% (active),inactive,inactive,inactive,inactive
CC(C)C(NC(=O)c1c(F)cccc1F)C(=O)Nc1ccc(Cc2nc3ccccc3s2)cc1 (stereo not given),55% (active),0%,6,86% (active),inactive,inactive,inactive,inactive
CC(C)CCN1CCCN(Cc2cccc(NC(=O)c3ccc(-c4ccccc4)cc3)c2)CC1,21%,27%,7,92% (active),inactive,inactive,inactive,inactive
Cc1cccc2[nH]c(-c3ccc(-c4ccc(NC(=O)N[C@@H]5C[C@H]5c5ccccc5)cc4)cc3)nc12,3%,28%,-5,96% (active),inactive,inactive,inactive,inactive
Cc1ccc(C(=O)Nc2cccc(CN3CCCN(Cc4ccc(O)cc4)CC3)c2)cc1,5%,-4%,-3,88% (active),inactive,inactive,inactive,inactive
CCN1CCN(c2cc(C)c3cc(NC(=O)c4ccc(OC)c([N+](=O)[O-])c4)ccc3n2)CC1,93% (active),25%,0,100% (active),inactive,inactive,inactive,inactive
COc1cc(C(=O)NC2CCN(Cc3ccccc3)CC2)ccc1-c1cc2cc(Cl)c(Cl)cc2[nH]1,101% (active),33%,5,102% (active),inactive,inactive,inactive,inactive
O=C(CCc1cnc[nH]1)Nc1cccc(-c2ccc(-c3nc4ccccc4[nH]3)s2)c1,37%,11%,0,92% (active),inactive,inactive,inactive,inactive
CCOC(=O)Cn1ccc2c(NCc3ccccc3)nc(C)nc21,0%,64% (active),-1,96% (active),inactive,inactive,inactive,inactive
CN(C)CCNc1cc(-c2cccnc2)nc(-c2ccncc2)n1,98% (active),33%,-5,100% (active),inactive,inactive,inactive,inactive
COc1ccc2nc(C)cc(NN=Cc3ccc([N+](=O)[O-])o3)c2c1,100% (active),18%,-5,100% (active),inactive,inactive,inactive,inactive
Nn1c(=O)oc2ccc(Cl)cc2c1=O,96% (active),4%,-5,97% (active),inactive,inactive,inactive,inactive
CCCC(=O)Nc1ccc(Nc2nc(C)cc(N3CCCC3)n2)cc1,46%,31%,4,100% (active),inactive,inactive,inactive,inactive
CN1CC[C@@H](Oc2cc(NC(=O)Nc3ccccc3Br)ccc2Cl)C1,6%,26%,0,100% (active),inactive,inactive,inactive,inactive
N#Cc1ccc(-c2ccc(OCC(O)CN3CCCN(Cc4cccc(O)c4Cl)CC3)cc2)cc1 (stereo not given),66% (active),3%,-6,98% (active),inactive,inactive,inactive,inactive
Cc1noc(C)c1-c1cccc(CNCc2ccc(-c3ccc(-c4nc5ccc(F)cc5[nH]4)cc3)cc2)c1,92% (active),23%,4,102% (active),inactive,inactive,inactive,inactive
NC(=O)c1ccsc1NC(=O)CNC(c1ccc(F)cc1)c1cccs1 (stereo not given),71% (active),31%,-2,92% (active),inactive,inactive,inactive,inactive

Compound,growth inhibition [1],inhibition [2],inhibition [3] [%],growth inhibition [4],outcome [5],outcome [6],outcome [7],outcome [8]
CC(C)N1CCN(c2ccc(OCCCCN3CCN(c4cccc(Cl)c4Cl)CC3)c(C(F)(F)F)c2)CC1,28%,64% (active),4,101% (active),inactive,inactive,inactive,inactive
Cc1cccc2[nH]c(-c3ccc(-c4ccc(NC(=O)Nc5ccsc5)cc4)s3)nc12,88% (active),74% (active),2,100% (active),inactive,inactive,inactive,inactive
COc1cc(NCCCNC(=O)c2cc3c(Cl)cc(Cl)cc3[nH]2)nc2ccccc12,100% (active),96% (active),-1,100% (active),inactive,inactive,inactive,inactive
COc1ccc2c(NN=Cc3ccccc3[N+](=O)[O-])cc(C)nc2c1,100% (active),14%,-4,101% (active),inactive,inactive,inactive,inactive
CC[C@H](C)CNC(=O)c1cccc(-c2cccc(CNCC3CNCCCO3)c2)n1 (stereo not given in full),54% (active),15%,1,91% (active),inactive,inactive,inactive,inactive
Nc1nc(N)c2cc(S(=O)(=O)c3ccc4ccccc4c3)ccc2n1,51% (active),14%,3,95% (active),inactive,inactive,inactive,inactive
CC(C)(C)c1ccc(NC(=O)c2cccc(CN3CCN(Cc4cccc(O)c4)CC3)c2)cc1,3%,28%,-2,92% (active),inactive,inactive,inactive,inactive
Fc1ccc2nc(-c3cccc(-c4cccc(CN5CCN(c6ccncc6)CC5)c4)c3)[nH]c2c1,99% (active),71% (active),1,102% (active),inactive,inactive,inactive,inactive
Cc1cccc2[nH]c(-c3ccc(-c4ccc(NC(=O)C(C)CN(C)C)cc4)cc3)nc12 (stereo not given),99% (active),18%,-6,99% (active),inactive,inactive,inactive,inactive
CCN(CC)CCCC(C)Nc1cc(C=Cc2ccc([N+](=O)[O-])cc2)nc2ccc(OC)cc12 (stereo not given),100% (active),37%,4,100% (active),inactive,inactive,inactive,inactive
COc1ccc2nc(-c3ccccc3)cc(NCCN(C)C)c2c1,23%,-1%,-3,101% (active),inactive,inactive,inactive,inactive
CC(C)C[C@H](NC(=O)c1ccc(OCCN2CCOCC2)cc1)C(=O)N[C@H](/C=N/N(C)C(=O)c1ccccc1)CCc1ccccc1,72% (active),8%,1,91% (active),inactive,inactive,inactive,inactive
COc1ccc(Cl)cc1N1CCN(CCCNC(=O)c2ccc(-c3nc4ccc(C(F)(F)F)cc4[nH]3)c(C)c2)CC1,14%,6%,-2,95% (active),inactive,inactive,inactive,inactive
Cc1ccc(NC(=O)c2cc(Br)cc(N3CCCN(C)CC3)c2)cc1F,1%,15%,-2,87% (active),inactive,inactive,inactive,inactive
Cc1nnc2c(NC(=O)/C=C/c3ccc(OC(F)(F)F)cc3)cc3cc(Cl)ccc3n12,99% (active),19%,4,94% (active),inactive,inactive,inactive,inactive
CN(C)c1nc2cc(-n3cnc4cc(-c5ccc(Cl)cc5)sc4c3=O)ccc2n1CCCN1CCCC1,73% (active),99% (active),2,97% (active),inactive,inactive,inactive,inactive
CC(C)COc1ccc(Cl)cc1Cc1ccc(-c2nc3ccc(Br)cc3[nH]2)o1,75% (active),19%,-3,80% (active),inactive,inactive,inactive,inactive
CC(C)Cn1c(Sc2ccc(C#N)c([N+](=O)[O-])c2)nnc1-c1ccc(N(C)C)cc1,98% (active),4%,4,98% (active),inactive,inactive,inactive,inactive
COc1ccccc1CN1CCC(NC(=O)c2ccc(-c3cccc(Cl)c3)s2)CC1,9%,49%,-1,84% (active),inactive,inactive,inactive,inactive
CCN(c1ccccc1)S(=O)(=O)c1ccc(OC)c(NC(=O)c2cccc(C(F)(F)F)c2)c1,70% (active),9%,-2,90% (active),inactive,inactive,inactive,inactive
